# Experimental data from PubChem BioAssay.
# Activity calls are given as the source filed them. Unless noted, no rule for the calls is given here.
# Tests used:
# [1] = compound effects on lung adenocarcinoma cell viability – A549, calcein-AM fluorescence, 48 h, basal, profiling panel (AID 1162); conditions: higher = more signal; also: test concentration not given here
# [2] = compound effects on differentiated 3T3-L1 adipocyte viability – cell-based, 3T3-L1 adipocytes, calcein-AM fluorescence, 48 h, basal, profiling panel (AID 1163); conditions: 3T3-L1 adipocytes viability, higher = more signal; also: test concentration not given here
# [3] = compound effects on hepatocellular carcinoma cell viability – HepG2, calcein-AM fluorescence, 48 h, basal, profiling panel (AID 1164); conditions: higher = more signal; also: test concentration not given here
# [4] = compound effects on multiple myeloma cell viability – MM1S, calcein-AM fluorescence, 48 h, basal, profiling panel (AID 1165); conditions: higher = more signal; also: test concentration not given here
# [5] = calcein-AM signal in unstimulated myeloma cells – cell-based, calcein-AM fluorescence, 48 h, PK04 Diversity Set, profiling panel (AID 1166); conditions: RPMI8226 myeloma viability, higher = more signal;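 also: cells grown under basal conditions without added stimulus; test concentration not given here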
# [6] = JC-1 mitochondrial signal, unstimulated HepG2 cells – cell-based, JC-1 fluorescence, 24 h, 100 nL compound, profiling panel (AID 1167); conditions: HepG2 mitochondrial potential, higher = more signal; also: test concentration not given here
# [7] = JC-1 mitochondrial signal, unstimulated adipocytes – cell-based, JC-1 fluorescence, 3T3-L1 adipocytes, 24 h, 100 nL compound, profiling panel (AID 1168); conditions: JC-1 mitochondrial fluorescence, higher = more signal, called active from +8 up or from −8 down; also: test concentration not given here
# [8] = JC-1 mitochondrial signal, unstimulated myeloma cells – cell-based, JC-1 fluorescence, RPMI8226, 24 h, 100 nL compound, profiling panel (AID 1169); conditions: JC-1 mitochondrial potential fluorescence, higher = more signal; also: test concentration not given here
# [9] = JC-1 mitochondrial signal, unstimulated MM1S myeloma – cell-based, JC-1 fluorescence, 24 h, 100 nL compound, profiling panel (AID 1170); conditions: MM1S mitochondrial potential, higher = more signal; also: test concentration not given here
# [10] = resazurin metabolic signal in A549 cells – cell-based, resazurin fluorescence, 24 h, PK04 Diversity Set, profiling panel (AID 1171); conditions: A549 viability, higher = more signal, called active from +8 up or from −8 down; also: test concentration not given here
# [11] = resazurin metabolic signal in HepG2 cells – cell-based, resazurin fluorescence, 24 h, PK04 Diversity Set, profiling panel (AID 1172); conditions: HepG2 viability, higher = more signal; also: test concentration not given here
# [12] = budding yeast growth changes without added modifier – OD600, strain BY4716, 24 h, basal condition, primary screen (AID 1173); conditions: S. cerevisiae BY4716 growth, OD600, 24 h; higher = more signal, called active from +8 up or from −8 down
# [13] = viability profiling in MM1S myeloma cells – cell-based, resazurin fluorescence, basal, 24 h, PK04 Diversity Set, profiling panel (AID 1174); conditions: higher = more signal, called active from +8 up or from −8 down; also: test concentration not given here
# [14] = biological target: Dihydroorotate dehydrogenase (quinone), mitochondrial (Plasmodium falciparum (isolate 3D7)) (UniProt Q08210); test: inhibition of P. falciparum DHODH – biochemical, C-terminal His tag, absorbance 600 nm, primary screen (AID 1175); conditions: PfDHODH enzyme, DCIP absorbance 600 nm; higher = more signal, called active from +8 up or from −8 down;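 also: recombinant parasite enzyme with a five histidine tag at its C terminus; test concentration not given here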
# [15] = inhibition of PAO1 biofilm formation – strain PAO1, LB-PBS medium, absorbance 600 nm, primary screen (AID 1176); also: test concentration not given here; conditions: P. aeruginosa PAO1 growth/biofilm, A600, 12 h; higher = more signal
# [16] = growth modulation of vineyard yeast isolate – strain RM11-1a, OD600, basal, 24 h, primary screen (AID 1177);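 also: cultures grown under basal conditions with no added stressor; test concentration not given here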; conditions: S. cerevisiae RM11-1a growth, OD600, 24 h; higher = more signal, called active from +8 up or from −8 down
# [17] = growth of efflux-deficient E. coli DRC39 – strain DRC39, OD650, 24 h, E. coli filamentation inducers, primary screen (AID 1178);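 also: growth measured as culture turbidity by optical density at 650 nm; test concentration not given here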; conditions: E. coli DRC39 acrAB, higher = more signal, called active from +8 up or from −8 down
# [18] = growth of efflux-deficient E. coli DRC39 – strain DRC39, OD650, 48 h, E. coli filamentation inducers, primary screen (AID 1179);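 also: screen aims at cell division blockers that make cells filament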; conditions: E. coli DRC39 delta-acrAB growth, higher = more signal, called active from +8 up or from −8 down
# [19] = viability profiling in RPMI8226 myeloma cells – cell-based, resazurin fluorescence, basal, 24 h, PK04 Diversity Set, profiling panel (AID 1180); conditions: higher = more signal;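 also: RPMI8826 multiple myeloma cell line at 5000 cells per well; test concentration not given here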
# [20] = biological target: E3 ubiquitin-protein ligase XIAP (Homo sapiens) (UniProt P98170); test: small molecules binding XIAP protein – biophysical, small-molecule microarray, fluorescence 635 nm, primary screen (AID 1181); conditions: higher = more signal;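 also: score merges 667 nm emission and signal to noise over triplicate slides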
# E3 ubiquitin-protein ligase XIAP (Homo sapiens), sequence (P98170 whole entry, looked up): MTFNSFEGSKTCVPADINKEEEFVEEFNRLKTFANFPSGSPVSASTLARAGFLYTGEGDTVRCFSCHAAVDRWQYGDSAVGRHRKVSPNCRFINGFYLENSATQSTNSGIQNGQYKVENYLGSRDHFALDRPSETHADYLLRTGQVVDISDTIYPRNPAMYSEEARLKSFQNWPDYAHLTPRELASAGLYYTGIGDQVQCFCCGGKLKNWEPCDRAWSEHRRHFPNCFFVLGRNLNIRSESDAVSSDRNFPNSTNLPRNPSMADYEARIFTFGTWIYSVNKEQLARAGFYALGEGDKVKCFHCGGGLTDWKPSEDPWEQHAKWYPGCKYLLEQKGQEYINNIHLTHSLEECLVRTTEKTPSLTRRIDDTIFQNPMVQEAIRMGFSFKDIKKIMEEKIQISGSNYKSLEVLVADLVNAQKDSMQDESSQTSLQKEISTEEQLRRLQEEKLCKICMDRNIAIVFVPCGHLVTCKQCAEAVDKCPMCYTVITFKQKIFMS
# Dihydroorotate dehydrogenase (quinone), mitochondrial (Plasmodium falciparum (isolate 3D7)), sequence (Q08210 whole entry, looked up): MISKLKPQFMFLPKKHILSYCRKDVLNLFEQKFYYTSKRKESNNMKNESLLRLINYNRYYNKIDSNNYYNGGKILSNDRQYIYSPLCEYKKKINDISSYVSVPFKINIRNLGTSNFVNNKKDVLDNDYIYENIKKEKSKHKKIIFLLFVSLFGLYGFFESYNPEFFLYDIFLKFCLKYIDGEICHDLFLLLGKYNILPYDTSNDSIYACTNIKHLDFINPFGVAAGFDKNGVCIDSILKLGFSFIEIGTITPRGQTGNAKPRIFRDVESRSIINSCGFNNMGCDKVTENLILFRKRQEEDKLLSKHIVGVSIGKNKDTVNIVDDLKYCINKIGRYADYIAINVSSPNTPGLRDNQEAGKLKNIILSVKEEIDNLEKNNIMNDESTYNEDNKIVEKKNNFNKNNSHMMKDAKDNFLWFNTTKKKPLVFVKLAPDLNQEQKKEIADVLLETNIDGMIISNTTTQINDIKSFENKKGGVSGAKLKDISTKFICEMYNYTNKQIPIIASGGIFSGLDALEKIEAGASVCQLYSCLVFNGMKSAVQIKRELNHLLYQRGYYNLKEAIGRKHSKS
Compound,z-score [1],z-score [2],z-score [3],z-score [4],z-score [5],z-score [6],z-score [7],z-score [8],z-score [9],z-score [10],z-score [11],z-score [12],z-score [13],composite z-score [14],z-score [15],z-score [16],z-score [17],z-score [18],z-score [19],composite z-score [20]
COCCOC(=O)N1C(=O)[C@@]2(c3cc(C#CC4=CCCCC4)ccc31)[C@H](c1ccc(O)cc1)N1[C@H](c3ccccc3)[C@H](c3ccccc3)OC(=O)[C@H]1[C@@H]2C(=O)N1CCN(c2ncccn2)CC1,-0.462,-0.89,0.19,0.444,0.771,0.642,1.87 (inactive),0.736,-0.587,0.0994 (inactive),0.295,0.343 (inactive),0.182 (inactive),0.524 (inactive),0.29 (inactive),0.516 (inactive),0.777 (inactive),0.731 (inactive),-0.169,-0.0761
CCOC(=O)c1ccc(NC(=O)O[C@H]2[C@H](OC(=O)Nc3ccc4c(c3)OCO4)[C@@H](OC(=O)Nc3ccc4c(c3)OCO4)[C@@H](OC)O[C@@H]2CO)cc1,-0.742,0.558,-1.09,-1.05,-0.141,0.305,0.463 (inactive),-0.66,-0.979,-0.214 (inactive),-0.741,1.1 (inactive),-0.849 (inactive),0.0737 (inactive),2.08 (inactive),2.29 (inactive),1.04 (inactive),-0.0515 (inactive),-0.836,0.519
COc1ccc([Si](C)(C)[C@H]2[C@H](CC(=O)N(CCO)Cc3ccccc3)O[C@@]3(C(=O)N(Cc4cccc(N5CCOC5=O)c4)c4ccccc43)[C@@H]2C)cc1,-1.49,0.836,-2.16,-1.79,-4.29,0.917,-0.606 (inactive),-1.16,-1.56,-3.44 (inactive),-2.5,0.181 (inactive),-3.55 (inactive),0.966 (inactive),1.28 (inactive),2.36 (inactive),-0.566 (inactive),-0.639 (inactive),-3.7,-0.0562
CCOC(=O)C[C@H]1[C@H](OC(=O)c2ccc(C(=O)c3ccccc3)cc2)[C@@H](NC(=O)Cc2ccc(OC)cc2)c2cc(OCCCO)ccc2N1C(=O)c1ccccc1,0.0281,-0.005,0.544,-0.272,-0.399,0.425,-0.386 (inactive),0.428,-0.107,0.69 (inactive),0.0566,0.29 (inactive),-0.292 (inactive),-0.517 (inactive),0.325 (inactive),-0.193 (inactive),-0.307 (inactive),-0.215 (inactive),-0.268,0.169
CCOC(=O)C[C@H]1[C@H](OC(=O)Cc2ccc3c(c2)OCO3)[C@@H](NC(=O)CC(C)C)c2cc(OCCCO)ccc2N1C(=O)Cc1ccc(OC)cc1,0.777,0.413,1.63,-0.322,0.791,3.73,0.31 (inactive),0.139,-0.19,-0.581 (inactive),-0.334,-0.252 (inactive),-0.0151 (inactive),-1.26 (inactive),0.101 (inactive),-1.73 (inactive),0.287 (inactive),0.629 (inactive),0.2,-0.0622
CCOC(=O)C[C@H]1[C@H](OC(=O)c2ccccc2-c2ccccc2)[C@@H](NC(=O)C2CCCCC2)c2cc(OCCCO)ccc2N1C(=O)Cc1ccc(OC)cc1,0.544,0.744,0.43,-0.524,-0.593,0.908,-0.388 (inactive),-0.285,-0.663,0.361 (inactive),-0.18,0.0422 (inactive),-0.257 (inactive),0.0563 (inactive),0.0238 (inactive),-0.508 (inactive),-0.506 (inactive),-0.657 (inactive),-0.466,-0.159
CCOC(=O)C[C@H]1[C@H](OC(=O)Cc2ccc3c(c2)OCO3)[C@@H](NC(=O)Cc2ccc(OC)cc2)c2cc(OCCCO)ccc2N1C(=O)c1ccc2ccccc2n1,2.47,0.189,1.37,0.631,-0.577,1.84,0.929 (inactive),0.628,0.819,-0.23 (inactive),-0.337,-1.12 (inactive),0.853 (inactive),-0.689 (inactive),0.82 (inactive),-2.18 (inactive),2.3 (inactive),2.12 (inactive),0.0153,0.0526
CCCCC(=C=CC[C@@H](O)c1ccccc1OCCO)C[C@@H](O)COCc1ccccc1,0.75,0.52,0.522,-2.34,-2.12,0.554,0.623 (inactive),-0.261,0.13,0.607 (inactive),-0.202,-0.984 (inactive),0.12 (inactive),-2.09 (inactive),0.0478 (inactive),-2.79 (inactive),0.666 (inactive),0.406 (inactive),0.267,0.0022
OCCCC1=CC(c2ccc(CN3CCCC3)cc2)N(Cc2sc3ccccc3c2Cl)CC1 (stereo not given),0.48,-0.301,0.212,-3.45,-3.64,3.4,0.0544 (inactive),-0.252,-0.356,0.341 (inactive),-0.516,-7.47 (inactive),-0.846 (inactive),0.721 (inactive),0.367 (inactive),0.922 (inactive),-0.365 (inactive),-1.05 (inactive),0.234,0.0623
[N-]=[N+]=NCc1ccccc1[C@@H]1OC(c2ccc(OCCCO)cc2)=N[C@]1(CCS(=O)(=O)c1ccccc1)C(=O)NCC(O)CO (stereo not given in full),1.3,0.273,1.4,0.481,1.67,-0.142,0.0693 (inactive),-0.0493,-0.198,-0.911 (inactive),-0.618,-0.543 (inactive),-0.121 (inactive),-0.716 (inactive),0.563 (inactive),-0.397 (inactive),0.488 (inactive),1.2 (inactive),-0.471,0.0731
[N-]=[N+]=NCc1ccccc1C[C@@]1(C(=O)N2CCOCC2)N=C(c2ccc(OCCCO)cc2)O[C@@H]1c1ccccc1,-1.99,1.69,-1.7,-3.43,-4.4,-0.801,0.86 (inactive),-1.25,-1.12,-1.32 (inactive),-0.932,-2.93 (inactive),-4.83 (inactive),0.192 (inactive),0.593 (inactive),-0.0165 (inactive),0.834 (inactive),-0.274 (inactive),-4.29,0.284
CCCCC(O)C1C=CC2C(=O)N(c3ccccc3)C(=O)C2N1Nc1ccc(C(C)C)cc1 (stereo not given),-0.341,-1.52,1.6,-0.603,-0.216,-1.29,-1.04 (inactive),-0.749,-0.557,-0.762 (inactive),-0.741,-0.443 (inactive),-1.1 (inactive),0.119 (inactive),1.14 (inactive),0.477 (inactive),-0.622 (inactive),0.0644 (inactive),-0.471,0.199
COc1cc2c(cc1O)C(C)N(Cc1ccc([N+](=O)[O-])o1)CC2 (stereo not given),0.687,0.831,-0.963,-1.21,-0.867,-2.09,-0.741 (inactive),0.105,-0.208,-0.0799 (inactive),-0.11,-0.942 (inactive),-0.653 (inactive),-0.749 (inactive),-0.103 (inactive),-0.74 (inactive),-1.04 (inactive),-0.679 (inactive),-0.396,-0.127
COCCOC(=O)N1C(=O)[C@@]2(c3cc(C#CCNC(N)=O)ccc31)[C@H](C(=O)N1CCc3cc(OC)c(OC)cc3C1)[C@H]1C(=O)O[C@H](c3ccccc3)[C@H](c3ccccc3)N1[C@@H]2c1ccccc1OCCO,0.573,0.376,0.479,0.576,-0.529,-1.2,1.72 (inactive),-0.502,-0.98,-0.286 (inactive),0.0874,1.11 (inactive),0.256 (inactive),-1.68 (inactive),1.54 (inactive),0.816 (inactive),1.27 (inactive),1.29 (inactive),0.274,0.0578
CC(=O)c1ccc(C(O)C2C=CC3C(=O)N(c4ccccc4)C(=O)C3N2Nc2ccc(C#N)cc2)cc1 (stereo not given),-0.53,-0.292,-0.477,-0.262,-0.821,-1.19,-1.06 (inactive),-0.257,-0.0349,-0.178 (inactive),-1.04,-2.04 (inactive),-0.848 (inactive),-0.946 (inactive),0.695 (inactive),-0.826 (inactive),-0.821 (inactive),-0.433 (inactive),-1.84,-0.396
Cc1cc(C)c(C(O)C2C=CC3C(=O)NC(=O)C3N2Nc2ccc(Cl)cc2Cl)c(C)c1 (stereo not given),-2.15,-0.22,-1.68,-3.52,-3.03,-2.65,-0.143 (inactive),-1.02,-0.44,-1.59 (inactive),-2.05,-3.83 (inactive),-1.94 (inactive),-0.0825 (inactive),1.62 (inactive),0.737 (inactive),-0.731 (inactive),-1.17 (inactive),-1.81,0.0251
C=CCN1Cc2ccccc2[C@H]2OC(c3ccc(OCCCO)cc3)=N[C@@]2(CC=C)C1=O,-0.391,0.659,-0.121,-1.7,-2.4,2.11,0.661 (inactive),-0.807,-1.01,-1.18 (inactive),-0.594,-0.926 (inactive),-1.72 (inactive),-0.116 (inactive),0.507 (inactive),1.18 (inactive),0.36 (inactive),1.09 (inactive),-1.8,0.069
O=C1C2C=CC(C(O)c3ccc(F)cc3)N(n3cnnc3)C2C(=O)N1Cc1ccccc1 (stereo not given),-0.184,0.799,-1,-0.0875,-1.08,-0.518,-0.633 (inactive),-0.0973,0.0911,-1.29 (inactive),-1.05,0.885 (inactive),-0.794 (inactive),-0.188 (inactive),-0.128 (inactive),-0.592 (inactive),-0.352 (inactive),-0.434 (inactive),-1.47,-0.145
